For seven molecules, inhibition results are on record in ChEMBL document CHEMBL1961873, “Compounds: GSK PKIS; Assays: Nanosyn kinase panel” (2012).

The target in assay [1] is Fibroblast growth factor receptor 4 (Homo sapiens) (UniProt P22455). To be noted: at 1 µM.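 Also: reported figure is the averaged percent inhibition of FGFR4, from the GSK PKIS kinase screening panel.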
The target of assay [2] is Tyrosine-protein kinase Fgr (Homo sapiens) (UniProt P09769). The settings on record: at 0.1 µM.
Assay [3] addresses Vascular endothelial growth factor receptor 1 (Homo sapiens) (UniProt P17948). The settings on record: at 0.1 µM.
Assay [4] shares this target. The settings on record: at 1 µM.
Assay [5] deals with Receptor-type tyrosine-protein kinase FLT3 (Homo sapiens) (UniProt P36888). The settings on record: at 0.1 µM.
Assay [6] shares this target. To be noted: at 1 µM.
Assay [7] relates to T1, Receptor-type tyrosine-protein kinase FLT3 (Homo sapiens), P36888 [D835Y].
T1 sequence (whole entry): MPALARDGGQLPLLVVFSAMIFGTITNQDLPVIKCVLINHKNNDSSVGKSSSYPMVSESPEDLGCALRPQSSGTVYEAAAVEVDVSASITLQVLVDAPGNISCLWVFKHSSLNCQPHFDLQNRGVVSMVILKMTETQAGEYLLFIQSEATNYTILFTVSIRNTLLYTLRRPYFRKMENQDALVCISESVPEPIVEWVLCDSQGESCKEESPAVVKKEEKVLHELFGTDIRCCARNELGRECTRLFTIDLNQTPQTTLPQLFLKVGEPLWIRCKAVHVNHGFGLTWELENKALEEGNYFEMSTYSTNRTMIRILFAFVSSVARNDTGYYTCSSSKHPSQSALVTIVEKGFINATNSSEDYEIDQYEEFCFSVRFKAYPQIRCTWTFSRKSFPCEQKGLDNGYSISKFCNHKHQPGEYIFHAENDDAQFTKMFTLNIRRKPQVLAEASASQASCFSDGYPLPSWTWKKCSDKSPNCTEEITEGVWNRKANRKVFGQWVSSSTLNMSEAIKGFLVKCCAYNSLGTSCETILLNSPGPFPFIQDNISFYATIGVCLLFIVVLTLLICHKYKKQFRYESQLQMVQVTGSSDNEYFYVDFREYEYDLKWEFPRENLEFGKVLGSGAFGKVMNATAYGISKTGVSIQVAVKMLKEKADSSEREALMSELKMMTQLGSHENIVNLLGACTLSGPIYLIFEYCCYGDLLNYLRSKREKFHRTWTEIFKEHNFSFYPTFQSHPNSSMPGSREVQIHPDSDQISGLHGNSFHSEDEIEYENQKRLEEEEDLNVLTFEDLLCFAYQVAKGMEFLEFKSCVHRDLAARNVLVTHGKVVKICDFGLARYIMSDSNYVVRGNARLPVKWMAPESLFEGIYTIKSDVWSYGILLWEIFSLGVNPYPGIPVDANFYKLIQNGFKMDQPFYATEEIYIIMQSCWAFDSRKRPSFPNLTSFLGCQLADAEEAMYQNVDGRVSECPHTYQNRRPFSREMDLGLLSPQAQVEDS
To be noted: at 0.1 µM.

The target of assay [8] is Non-receptor tyrosine-protein kinase TYK2 (Homo sapiens) (UniProt P29597). To be noted: at 1 µM.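 Also: values are mean percent inhibition of TYK2 kinase.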
Chain of Non-receptor tyrosine-protein kinase TYK2 (Homo sapiens) (P29597 whole entry): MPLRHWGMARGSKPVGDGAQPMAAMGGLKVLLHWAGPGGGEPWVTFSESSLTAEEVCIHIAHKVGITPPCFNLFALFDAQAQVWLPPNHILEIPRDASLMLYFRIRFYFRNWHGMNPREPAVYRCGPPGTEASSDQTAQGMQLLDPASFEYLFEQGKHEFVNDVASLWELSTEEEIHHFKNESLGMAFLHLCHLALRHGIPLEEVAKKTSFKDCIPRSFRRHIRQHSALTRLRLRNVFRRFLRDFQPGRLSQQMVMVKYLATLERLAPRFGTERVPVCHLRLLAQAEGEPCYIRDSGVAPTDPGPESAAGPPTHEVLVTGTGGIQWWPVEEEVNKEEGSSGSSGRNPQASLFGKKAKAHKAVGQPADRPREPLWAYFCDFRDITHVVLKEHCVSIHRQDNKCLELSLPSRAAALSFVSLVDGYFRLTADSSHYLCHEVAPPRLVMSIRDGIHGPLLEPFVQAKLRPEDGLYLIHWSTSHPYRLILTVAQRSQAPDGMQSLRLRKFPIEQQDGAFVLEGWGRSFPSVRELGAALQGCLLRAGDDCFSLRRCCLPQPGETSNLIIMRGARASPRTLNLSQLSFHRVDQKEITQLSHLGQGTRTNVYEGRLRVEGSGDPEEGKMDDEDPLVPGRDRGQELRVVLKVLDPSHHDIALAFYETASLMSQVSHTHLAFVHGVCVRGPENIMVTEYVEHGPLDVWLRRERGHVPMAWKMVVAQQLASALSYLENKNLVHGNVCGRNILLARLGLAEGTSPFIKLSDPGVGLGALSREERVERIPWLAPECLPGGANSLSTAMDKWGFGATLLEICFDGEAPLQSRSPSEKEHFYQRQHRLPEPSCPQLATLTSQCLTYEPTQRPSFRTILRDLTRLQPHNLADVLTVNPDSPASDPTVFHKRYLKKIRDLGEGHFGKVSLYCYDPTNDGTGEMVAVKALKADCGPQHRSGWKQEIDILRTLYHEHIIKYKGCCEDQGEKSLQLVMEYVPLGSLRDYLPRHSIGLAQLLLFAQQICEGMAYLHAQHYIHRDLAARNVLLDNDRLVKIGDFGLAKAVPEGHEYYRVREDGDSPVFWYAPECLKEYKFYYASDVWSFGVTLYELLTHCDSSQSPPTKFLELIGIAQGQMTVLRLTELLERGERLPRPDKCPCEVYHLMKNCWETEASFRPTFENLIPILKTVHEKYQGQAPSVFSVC
In assay [9] the target is T2, Tyrosine-protein kinase receptor TYRO3 (Homo sapiens) (UniProt Q06418).
T2 sequence (whole entry): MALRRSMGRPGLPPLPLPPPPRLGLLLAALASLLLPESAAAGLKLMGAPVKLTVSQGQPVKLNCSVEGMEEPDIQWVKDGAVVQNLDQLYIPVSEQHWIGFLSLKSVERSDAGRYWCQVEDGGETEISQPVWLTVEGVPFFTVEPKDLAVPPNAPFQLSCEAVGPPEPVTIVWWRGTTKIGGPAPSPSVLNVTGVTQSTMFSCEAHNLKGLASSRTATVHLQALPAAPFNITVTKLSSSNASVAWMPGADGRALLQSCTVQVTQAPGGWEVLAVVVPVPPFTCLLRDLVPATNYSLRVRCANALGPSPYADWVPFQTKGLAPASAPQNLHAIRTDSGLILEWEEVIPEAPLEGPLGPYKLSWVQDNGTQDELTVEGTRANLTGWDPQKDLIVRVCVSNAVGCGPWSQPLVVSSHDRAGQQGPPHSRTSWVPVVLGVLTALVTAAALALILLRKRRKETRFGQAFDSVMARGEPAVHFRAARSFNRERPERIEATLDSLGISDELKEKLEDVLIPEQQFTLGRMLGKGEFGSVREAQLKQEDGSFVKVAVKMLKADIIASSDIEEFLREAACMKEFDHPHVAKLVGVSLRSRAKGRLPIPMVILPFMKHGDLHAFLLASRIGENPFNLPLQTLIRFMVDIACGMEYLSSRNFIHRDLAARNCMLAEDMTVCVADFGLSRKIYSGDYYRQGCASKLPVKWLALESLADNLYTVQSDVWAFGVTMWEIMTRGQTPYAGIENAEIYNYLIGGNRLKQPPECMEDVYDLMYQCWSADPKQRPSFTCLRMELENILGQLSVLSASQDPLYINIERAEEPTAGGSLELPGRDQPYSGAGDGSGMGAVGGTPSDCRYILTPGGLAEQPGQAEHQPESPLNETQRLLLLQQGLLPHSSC
To be noted: at 0.1 µM.

For assay [10], the target named is T2, Tyrosine-protein kinase receptor TYRO3 (Homo sapiens). The settings on record: at 1 µM.
In assay [11] the target is Tyrosine-protein kinase Yes (Homo sapiens) (UniProt P07947). The settings on record: at 0.1 µM.
Chain of Tyrosine-protein kinase Yes (Homo sapiens) (P07947 2-543 limits assumed): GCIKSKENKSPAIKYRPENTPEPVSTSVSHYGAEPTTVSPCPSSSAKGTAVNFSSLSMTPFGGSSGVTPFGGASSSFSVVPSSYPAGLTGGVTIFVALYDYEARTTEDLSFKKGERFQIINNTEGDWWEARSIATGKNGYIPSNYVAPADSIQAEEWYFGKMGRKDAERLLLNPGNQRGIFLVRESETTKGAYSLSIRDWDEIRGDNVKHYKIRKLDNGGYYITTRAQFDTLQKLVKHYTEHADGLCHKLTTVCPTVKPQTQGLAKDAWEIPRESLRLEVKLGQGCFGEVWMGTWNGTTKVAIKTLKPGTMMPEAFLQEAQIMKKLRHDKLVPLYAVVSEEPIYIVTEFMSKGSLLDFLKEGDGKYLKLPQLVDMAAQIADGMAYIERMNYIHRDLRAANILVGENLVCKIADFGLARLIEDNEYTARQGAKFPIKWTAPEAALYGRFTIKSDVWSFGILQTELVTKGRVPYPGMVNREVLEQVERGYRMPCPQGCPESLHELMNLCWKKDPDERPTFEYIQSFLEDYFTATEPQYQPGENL
For assay [12] the target is unchanged. To be noted: at 1 µM.
The target in assay [13] is T3, Tyrosine-protein kinase ZAP-70 (Homo sapiens) (UniProt P43403).
T3 sequence (whole entry): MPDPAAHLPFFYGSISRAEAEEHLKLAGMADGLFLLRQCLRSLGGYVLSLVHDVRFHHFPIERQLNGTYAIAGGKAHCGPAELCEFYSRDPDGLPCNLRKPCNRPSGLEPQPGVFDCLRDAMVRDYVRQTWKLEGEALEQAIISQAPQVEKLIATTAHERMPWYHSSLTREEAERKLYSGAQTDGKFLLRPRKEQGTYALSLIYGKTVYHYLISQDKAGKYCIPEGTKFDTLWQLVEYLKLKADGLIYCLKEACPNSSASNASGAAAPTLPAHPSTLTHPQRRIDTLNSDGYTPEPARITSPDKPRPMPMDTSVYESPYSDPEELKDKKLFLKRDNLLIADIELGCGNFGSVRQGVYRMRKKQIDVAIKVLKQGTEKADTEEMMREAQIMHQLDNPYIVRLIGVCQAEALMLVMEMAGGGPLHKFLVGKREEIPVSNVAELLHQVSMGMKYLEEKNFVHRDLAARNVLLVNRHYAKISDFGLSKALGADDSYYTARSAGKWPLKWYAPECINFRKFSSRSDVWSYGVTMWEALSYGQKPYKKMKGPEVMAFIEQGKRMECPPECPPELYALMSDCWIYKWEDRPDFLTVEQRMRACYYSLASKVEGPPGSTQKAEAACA
To be noted: at 0.1 µM.

For assay [14], the target named is T3, Tyrosine-protein kinase ZAP-70 (Homo sapiens). To be noted: at 1 µM.
The target of assay [15] is Serine/threonine-protein kinase B-raf (Homo sapiens) (UniProt P15056). The settings on record: at 0.1 µM.
Chain of Serine/threonine-protein kinase B-raf (Homo sapiens) (P15056 whole entry): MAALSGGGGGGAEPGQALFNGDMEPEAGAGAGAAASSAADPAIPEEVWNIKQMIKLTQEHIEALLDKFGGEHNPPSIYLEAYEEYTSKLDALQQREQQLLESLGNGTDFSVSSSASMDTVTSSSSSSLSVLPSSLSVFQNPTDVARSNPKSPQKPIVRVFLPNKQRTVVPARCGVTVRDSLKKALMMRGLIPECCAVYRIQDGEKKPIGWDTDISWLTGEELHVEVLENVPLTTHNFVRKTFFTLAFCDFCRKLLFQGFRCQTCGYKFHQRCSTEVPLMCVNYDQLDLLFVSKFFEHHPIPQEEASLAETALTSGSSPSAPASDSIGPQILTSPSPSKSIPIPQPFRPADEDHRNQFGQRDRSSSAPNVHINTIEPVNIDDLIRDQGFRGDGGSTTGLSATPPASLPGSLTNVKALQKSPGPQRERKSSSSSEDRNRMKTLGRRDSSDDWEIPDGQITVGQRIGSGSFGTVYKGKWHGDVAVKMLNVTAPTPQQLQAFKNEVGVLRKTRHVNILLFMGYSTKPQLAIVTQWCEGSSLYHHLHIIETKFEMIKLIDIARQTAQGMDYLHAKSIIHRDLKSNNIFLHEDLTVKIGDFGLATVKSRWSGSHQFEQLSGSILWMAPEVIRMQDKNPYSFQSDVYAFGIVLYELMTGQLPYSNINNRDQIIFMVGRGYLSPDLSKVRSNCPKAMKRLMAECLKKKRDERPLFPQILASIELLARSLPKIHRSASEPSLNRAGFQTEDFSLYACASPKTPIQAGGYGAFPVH
The target is the same in assay [16]. To be noted: at 1 µM.
The test system of assay [17] is Serine/threonine-protein kinase B-raf (Homo sapiens), P15056 [V600E]. To be noted: at 0.1 µM.
Chain of Serine/threonine-protein kinase B-raf (Homo sapiens), P15056 [V600E] (P15056 whole entry V600E): as the sequence (P15056 whole entry) above, with V600E counted along it
Assay [18] shares this test system. To be noted: at 1 µM.
Assay [19] addresses RAF proto-oncogene serine/threonine-protein kinase (Homo sapiens) (UniProt P04049). To be noted: at 0.1 µM.
Assay [20] concerns the target Tyrosine-protein kinase Fgr (Homo sapiens) (UniProt P09769). To be noted: at 1 µM.

Chain of Vascular endothelial growth factor receptor 1 (Homo sapiens) (P17948 whole entry): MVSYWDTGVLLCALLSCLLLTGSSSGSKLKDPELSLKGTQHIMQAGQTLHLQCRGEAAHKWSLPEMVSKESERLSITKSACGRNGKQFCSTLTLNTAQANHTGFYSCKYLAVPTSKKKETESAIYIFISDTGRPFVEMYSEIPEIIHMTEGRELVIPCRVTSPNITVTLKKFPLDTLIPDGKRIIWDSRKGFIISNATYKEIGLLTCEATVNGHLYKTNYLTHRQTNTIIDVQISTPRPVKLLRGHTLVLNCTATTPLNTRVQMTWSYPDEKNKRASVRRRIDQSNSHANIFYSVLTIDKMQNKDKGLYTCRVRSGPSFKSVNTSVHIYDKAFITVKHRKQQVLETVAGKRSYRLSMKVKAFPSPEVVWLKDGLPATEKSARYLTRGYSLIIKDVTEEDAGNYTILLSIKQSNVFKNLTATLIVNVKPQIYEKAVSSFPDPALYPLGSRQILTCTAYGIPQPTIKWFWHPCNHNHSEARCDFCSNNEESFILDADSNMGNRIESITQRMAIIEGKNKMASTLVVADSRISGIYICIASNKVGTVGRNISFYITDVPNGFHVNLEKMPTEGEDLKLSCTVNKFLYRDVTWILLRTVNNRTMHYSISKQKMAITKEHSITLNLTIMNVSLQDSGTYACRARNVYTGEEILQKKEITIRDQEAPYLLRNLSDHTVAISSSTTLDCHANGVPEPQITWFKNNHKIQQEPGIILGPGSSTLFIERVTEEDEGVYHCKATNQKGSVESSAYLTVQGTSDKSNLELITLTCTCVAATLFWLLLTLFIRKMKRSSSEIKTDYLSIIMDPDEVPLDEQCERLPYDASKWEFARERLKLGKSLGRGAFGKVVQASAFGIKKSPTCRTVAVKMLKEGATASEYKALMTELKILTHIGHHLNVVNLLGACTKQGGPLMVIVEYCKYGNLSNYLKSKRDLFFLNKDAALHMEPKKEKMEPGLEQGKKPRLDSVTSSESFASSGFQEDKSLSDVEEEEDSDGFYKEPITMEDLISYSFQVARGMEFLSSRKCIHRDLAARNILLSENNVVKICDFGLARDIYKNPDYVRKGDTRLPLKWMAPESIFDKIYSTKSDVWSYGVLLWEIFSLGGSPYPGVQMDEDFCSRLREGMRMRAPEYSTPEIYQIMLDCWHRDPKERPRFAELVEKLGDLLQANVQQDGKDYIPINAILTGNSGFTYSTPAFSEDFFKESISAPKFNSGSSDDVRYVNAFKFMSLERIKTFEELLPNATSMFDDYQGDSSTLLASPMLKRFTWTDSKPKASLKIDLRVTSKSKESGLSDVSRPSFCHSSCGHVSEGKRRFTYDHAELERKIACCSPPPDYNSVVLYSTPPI
Chain of Fibroblast growth factor receptor 4 (Homo sapiens) (P22455 22-802 limits assumed): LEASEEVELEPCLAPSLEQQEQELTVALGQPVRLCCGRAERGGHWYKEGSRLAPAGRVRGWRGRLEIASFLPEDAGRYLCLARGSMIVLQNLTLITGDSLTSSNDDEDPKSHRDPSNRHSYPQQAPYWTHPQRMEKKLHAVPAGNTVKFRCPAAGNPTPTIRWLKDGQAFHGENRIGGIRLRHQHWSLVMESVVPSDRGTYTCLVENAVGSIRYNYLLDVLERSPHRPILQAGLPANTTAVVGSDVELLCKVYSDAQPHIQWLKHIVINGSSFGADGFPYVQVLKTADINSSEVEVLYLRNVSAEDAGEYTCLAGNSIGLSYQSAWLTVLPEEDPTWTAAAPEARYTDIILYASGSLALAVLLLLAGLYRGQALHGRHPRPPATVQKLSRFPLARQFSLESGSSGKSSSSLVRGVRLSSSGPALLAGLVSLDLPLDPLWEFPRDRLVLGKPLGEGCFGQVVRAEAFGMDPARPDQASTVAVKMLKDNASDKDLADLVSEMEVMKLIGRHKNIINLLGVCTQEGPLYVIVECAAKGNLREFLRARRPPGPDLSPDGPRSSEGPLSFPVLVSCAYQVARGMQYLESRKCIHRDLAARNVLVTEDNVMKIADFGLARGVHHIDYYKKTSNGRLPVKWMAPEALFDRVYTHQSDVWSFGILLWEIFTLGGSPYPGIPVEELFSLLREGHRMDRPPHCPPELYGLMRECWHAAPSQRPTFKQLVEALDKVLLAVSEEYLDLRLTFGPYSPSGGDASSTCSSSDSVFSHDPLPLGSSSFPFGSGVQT

In the case of `CCn1c(-c2nonc2N)nc2cnc(Oc3cccc(NC(=O)c4ccc(N(C)C)cc4)c3)cc21`, the inhibition (usually the change of the read-out against control, counted positive when it falls) in assay [1] was -0.05%; in assay [2], 0.55%; in assay [3], 2.13%; in assay [4], 4.41%; in [5], 0.6%; in assay [6], 1.09%. Besides, the inhibition is -1.65% in assay [7]; -0.04% in [8]; 0.1% in assay [9]; 0.87% in assay [10]; 0.93% in [11]; 2.45% in assay [12]. For the same molecule, the inhibition in assay [13] is 1.81%; in assay [14] it was 2.72%; in [15], 1.95%; in [16], 5.71%; in assay [17], 2.62%; in assay [18], 6.32%. The inhibition in [19] was found to be 0.85%.
`Fc1ccc(-c2nn3ncccc3c2-c2ccnc(Nc3ccc4c(c3)OCCO4)n2)cc1`: the inhibition is 3.32% in assay [1]; 68.2% in [2]; 84% in assay [20]; 7.67% in assay [3]; 30.8% in assay [4]; 2.79% in assay [5]. For the same molecule, the inhibition in [6] was 6.52%; in assay [7], -1.97%; in assay [8], -3.36%; in assay [9], 5.85%; in assay [10], 24.8%; in [11], 86.3%. The inhibition in assay [12] worked out at 96.6%; in assay [13], 3.1%; in assay [14], 3.06%; in [15], 11.6%; in assay [16], 25.9%; in [17] it was 11.6%. In addition, the inhibition in assay [18] was determined as 21.5%; in [19], 0.23%.
For `Clc1ccc(-c2nn3ncccc3c2-c2ccnc(Nc3ccccc3)n2)cc1`, the inhibition in assay [1] worked out at 1.94%; in assay [2], 25.1%; in assay [20], 70.2%; in assay [3], 4.39%; in assay [4] it was 14.6%; in [5] it was 0.8%. Further, the inhibition in [6] was 4.19%; in [7], -2.63%; in [8] it was -0.64%; in [9], 1.14%; in [10] it was 5.63%; in assay [11] it was 44.9%. The inhibition is 89.5% in assay [12]; 0.2% in assay [13]; 0.42% in [14]; 2.69% in assay [15]; 4.94% in [16]; 2.08% in [17]. In addition, the figures for the inhibition in assay [18] and in assay [19] were 5.6% and -2.35%, respectively.
For `O=C(Nc1n[nH]c2cc(-c3ccc(F)cc3)ccc12)C1CC1`, the inhibition is 1.06% in [1]; 1.35% in [2]; 9.07% in assay [20]; -0.63% in assay [3]; 0.79% in [4]; 1.99% in [5]. The inhibition in assay [6] is 3.69%; in [7], -0.06%; in [8], -3.58%; in assay [9], 4%; in assay [10], 13.5%; in assay [11], 1.98%. Besides, the inhibition in assay [12] is 6.64%; in assay [13] it was 1.71%; in assay [14], 3.64%; in [15], 4.3%; in assay [16], 5.73%; in [17], 4.48%. Further, the inhibition turned out to be 5.12% in [18] and 1.6% in assay [19].
On to `CN1CCC(n2cnc(-c3ccc(F)cc3)c2-c2ccnc(Nc3ccccc3)n2)CC1`, for which the inhibition in [1] stood at 1.8%; in assay [2], 11.5%; in assay [20], 33.7%; in assay [3] it was 0.12%; in assay [4] it was 3.33%; in assay [5], 0.8%. The inhibition is 1.93% in assay [6]; -1.9% in assay [7]; 0.82% in assay [8]; 2.41% in assay [9]; 2.25% in assay [10]; 8.83% in [11]. In addition, the inhibition in [12] amounted to 42.3%; in assay [13] it was 1.81%; in assay [15], 3.78%; in [16], 4.47%; in [17], 3.27%; in [18] it was 6.57%. In addition, the inhibition in [19] is -3.04%.
For the molecule `NS(=O)(=O)c1ccc(Nc2ncc(-c3ccccc3)o2)cc1`, the inhibition in assay [1] came out at 1.97%; in [2] it was 2.45%; in assay [20] it was 10.1%; in [3], 4.95%; in assay [4] it was 13.1%; in assay [5], 35.3%. Moreover, the inhibition in [6] was determined as 78.8%; in assay [7], 8.41%; in assay [8], 2.33%; in assay [9], 3.59%; in [10], 4.49%; in assay [11], 3.4%. Besides, the inhibition in assay [12] turned out to be 7.73%; in assay [13], 2.88%; in assay [14], 2.94%; in assay [15], 5.82%; in assay [16], 8.2%; in assay [17], 6.65%. Moreover, the inhibition is 6.08% in assay [18] and -0.15% in [19].
Turning to `CCn1cc(-c2ccnc3[nH]ccc23)c(-c2cccc(NC(=O)Nc3ccc(OCc4ccccc4)cc3)c2)n1`, the inhibition in [1] is 3.27%; in assay [2], 7.42%; in [20], 34.1%; in assay [3], -3.05%; in assay [4], 2.9%; in [5], -1.9%. Further, the inhibition in assay [6] was -2.19%; in assay [7], -9.12%; in [8], 0.52%; in assay [9], 0.03%; in [10], 1.53%; in assay [11] it was 1.1%. Also, the inhibition in assay [12] is 24.8%; in assay [13] it was -0.61%; in assay [14] it was 2.51%; in assay [19], 4.65%.
